PubChem BioAssay (NCATS)
Where “and” joins values, the source holds several entries; their conditions need not be identical. Equal entries are not always repeated. Results filed as inconclusive are left out. Calls of active or inactive are those of the source. Unless noted, the call rests on the fitted dose curve; in most records, active means well fitted curve in the direction sought with a large enough effect; inconclusive means small, poorly fitted or top-dose-only effect, or another doubt; inactive means no such curve, though single readings can be large; an effect the other way counts as inactive or inconclusive.

Legend:
[1] = qHTS Assay for Lipid Storage Modulators (AID 1519; calls by dose curve; on activity change, negative = inhibition: on the % scale 0 is the no-effect control and ±100 the full control effect); conditions: Drosophila S3 cells, BODIPY lipid droplet/cell ratio, laser cytometry, cells loaded with oleic acid
How it was run: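 Cells seeded at 5,000 per well were treated with compounds over a concentration series and loaded with oleic acid (400 uM, as added). Lipid droplet fluorescence (488 nm excitation, 500-530 nm channel) was read by laser-scanning cytometry and normalized to 20 uM Triacsin C.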

[2] = target: Alpha-galactosidase (Coffea arabica) (UniProt Q42656); assay: Counterscreen for Glucocerebrosidase Inhibitors: qHTS Assay for Coffee Bean alpha-Galactosidase at pH 5.9 (AID 998); conditions: coffee bean alpha-galactosidase enzyme assay; series mostly up to 76.9 µM;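 further: plate controls were uninhibited enzyme for no effect and no-enzyme basal signal for full effect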
How it was run: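 Enzyme 2 nM + cpd (0.7 nM–77 uM titration) + 4-MU-alpha-Gal 80 uM, pH 5.9 citrate/Tween-20, RT 20 min, NaOH/glycine stop pH 10, fluor 365/440. Normalized to no-enzyme and full-activity controls; Hill-fit AC50.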

[3] = qHTS for differential inhibitors of proliferation of Plasmodium falciparum line 7G8 (AID 1815); conditions: Plasmodium falciparum 7G8 proliferation inhibition; series mostly up to 28.7 µM;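 further: potency means the concentration at half of the fitted maximal effect; parasite growth measured after three days of incubation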
[4] = qHTS for differential inhibitors of proliferation of Plasmodium falciparum line GB4 (AID 1816); conditions: Potency: Plasmodium falciparum GB4 proliferation inhibition; series mostly up to 28.7 µM;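 further: potency means the concentration at half of the fitted maximal effect; parasite growth measured after 72 h incubation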
[5] = qHTS for differential inhibitors of proliferation of Plasmodium falciparum line 3D7 (AID 1876); further: potency means the concentration at half of the fitted maximal effect; conditions: P. falciparum 3D7 proliferation inhibition; series mostly up to 28.7 µM
[6] = qHTS for differential inhibitors of proliferation of Plasmodium falciparum line D10 (AID 1877); conditions: series mostly up to 28.7 µM;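 further: parasites grown with compound for 72 h before DNA staining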; further: potency means the concentration at half of the fitted maximal effect;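 on activity change, negative = inhibition: plate controls were vehicle wells for no effect and reference inhibitor wells for full effect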
[7] = qHTS for differential inhibitors of proliferation of Plasmodium falciparum line Dd2 (AID 1882); conditions: Potency: Plasmodium falciparum Dd2 proliferation inhibition; series mostly up to 28.7 µM; further: nearly all actives have a fitted effect of over 65% in size; further: potency means the concentration at half of the fitted maximal effect;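 on activity change, negative = inhibition: compound exposure of 72 h on infected erythrocytes; plate controls were DMSO vehicle for no effect and 0.29 µM artemisinin for full effect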
How it was run: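 RBC culture, 0.3% parasitemia / 2.5% Hct final; cpd added by pin tool in DMSO; 72 h, 37 C, 5% CO2; lysis buffer + SYBR Green I, o/n RT dark; FI 485/535; norm. to artemisinin 0.29 uM and DMSO.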

[8] = qHTS for differential inhibitors of proliferation of Plasmodium falciparum line W2 (AID 1883); conditions: Potency: Plasmodium falciparum W2 proliferation inhibition; series mostly up to 28.7 µM;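 further: potency means the concentration at half of the fitted maximal effect; parasites grown with compound for 72 h before lysis and staining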
[9] = qHTS for differential inhibitors of proliferation of Plasmodium falciparum line HB3 (AID 1886); conditions: Potency: Plasmodium falciparum HB3 proliferation inhibition; series mostly up to 28.7 µM;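 further: parasites grown with compound for 72 h before SYBR Green readout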; further: potency means the concentration at half of the fitted maximal effect;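 on activity change, negative = inhibition: plate controls were vehicle for no effect and reference inhibitor for full effect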
[10] = Cell Viability - LYMP2-024 (AID 988); conditions: LYMP2-024 lymphoblastoid cell viability; series mostly up to 92.2 µM;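 further: cells exposed to compound for 24 hr at 37 °C; plate controls were DMSO only for no effect and 92 µM tetraoctylammonium bromide for full effect; nearly all actives have a fitted effect of over 60% in size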
How it was run: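 Cells at 2500 per well received compound for 24 hr after a 5 hr settling period. Viability was scored by CellTiter-Glo luminescence, with AC50 from Hill fits.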

[11] = Cell Viability - LYMP2-026 (AID 989); conditions: LYMP2-026 lymphoblastoid cell viability, qHTS; series mostly up to 92.2 µM;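 further: cells exposed to compound for 24 h at 37 °C; on the % scale 0 is the no-effect control and ±100 the full control effect; nearly all actives have a fitted effect of over 50% in size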
How it was run: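 Acute toxicity screen in complete culture medium, with 24 hr compound exposure at 37 C. Viability read as cellular ATP via luciferase reaction, with tetraoctylammonium bromide (6.4pM to 92 uM) as positive control.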

[12] = Cell Viability - LYMP1-002 - Assay at 24 hr (AID 993); conditions: LYMP1-002 lymphoblastoid cells viability; series mostly up to 92.2 µM; further: on the % scale 0 is the no-effect control and ±100 the full control effect
How it was run: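 Viability was judged from intracellular ATP using a luciferase read-out, following a 24-hour compound incubation at 37 C of lymphoblastoid cells seeded at 2500 per well. Concentration-response data were fitted to the Hill equation for AC50.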

[13] = Cell Viability - LYMP1-002 - Assay at 40 hr (AID 994); conditions: LYMP1-002 lymphoblastoid cell viability; series mostly up to 92.2 µM;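 further: 0% = DMSO only and full inhibition = 92 µM tetraoctylammonium bromide; nearly all actives have a fitted effect of over 60% in size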
How it was run: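 Concentration-dependent ATP loss after 40 hr treatment at 37 C defined toxicity; AC50 values were obtained by fitting the standard Hill equation.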

[14] = Validation of Assay for Modulators of Lamin A Splicing (AID 1459; active means well fitted curve in the direction sought with a large enough effect in the signal ratio; the % refers to the signal ratio;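 further: cells exposed to compound for two days before reading; 0% is about no effect; ratio rise marks activators and ratio drop marks inhibitors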); conditions: Lamin A splicing dual RFP/GFP fluorescence reporter; series mostly up to 9.22 µM
How it was run: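 S3 HeLa stably expressing lamin A-EGFP splicing minigene and DsRed2, 600 cells/well in Opti-MEM with 2% FBS, treated 48 h at 37C; laser-scanning cytometry gives GFP/RFP total intensity ratio; ancitabine positive control, 0.5% DMSO vehicle.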

[15] = target: DNA repair nuclease/redox regulator APEX1 (Homo sapiens) (UniProt P27695); assay: qHTS Validation Assay for Inhibitors of the Human Apurinic/apyrimidinic Endonuclease 1 (APE1) (AID 1705;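 further: TAMRA fluorescence gain over two minutes as APE1 cuts a quenched THF abasic duplex; on the % scale 0 is the no-effect control and ±100 the full control effect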); conditions: purified APE1 endonuclease activity, fluorescence, titration; series mostly up to 57.1 µM
How it was run: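 Fluorogenic double-stranded THF abasic-site substrate (5'-TAMRA/3'-BHQ-2), 50 nM final. Enzyme preincubated with compound 15 min at room temperature, then substrate added. Kinetic fluorescence (ex 525/em 598 nm) read three times at 60 s intervals; activity taken as third-minus-first read difference.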

[16] = Counterscreen for APE1 Inhibitors: Fluorescent Dye Displacement Validation Assay (AID 1707); conditions: fluorescent dye displacement from DNA; series mostly up to 57.1 µM;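 further: plate controls were ThO with dsDNA and no compound for no effect and ThO without dsDNA for full effect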
How it was run: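 Counterscreen flags promiscuous DNA binders: compounds displacing ThO from duplex DNA (abasic THF site, 50 nM) reduce 540 nm emission (480 nm excitation). ThO 250 nM final; Tris-HCl pH 7.5 with NaCl, MgCl2 and Tween-20.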

[17] = target: Endonuclease 4 (Escherichia coli (strain K12)) (UniProt P0A6C1); assay: Counterscreen for APE1 Inhibitors: qHTS Validation Assay for Inhibitors of Endonuclease IV (AID 1708); further: on the % scale 0 is the no-effect control and ±100 the full control effect; conditions: E. coli endonuclease IV, DNA cleavage fluorescence; series mostly up to 57.1 µM
How it was run: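 Read-out: fluorescence rise (ex 525/em 598 nm) from incision of a TAMRA/BHQ-2 double-stranded THF abasic-site substrate (50 nM), measured kinetically; third-minus-first read difference gave reaction progress. Enzyme 2 nM.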

[18] = qHTS Assay for Modulators of Human Peripheral Myelin Protein 22 (PMP22) Expression/Activity (AID 1967; active means well fitted curve in the direction sought with a large enough effect in the signal ratio; the % refers to the signal ratio;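 further: 0% = untreated cells and 100% end not stated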); conditions: Cell-based PMP22 reporter, dual-color luciferase ratio, mouse Pmp22 promoter in mouse Schwann cells; series mostly up to 115 µM
How it was run: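 Mouse MSC80 Schwann cells carrying Pmp22 promoter–green click beetle luciferase plus EF-alpha–red luciferase control, dosed 24 h at 37 °C. Dual-filter luminescence, overlap-corrected; %Activity from green/red ratio normalised to untreated cells, concentration-response curves fitted.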

[19] = target: Alpha-galactosidase A (Homo sapiens) (UniProt P06280); assay: Counterscreen for Glucocerebrosidase Inhibitors: qHTS Assay for Human alpha-Galactosidase at pH 4.5 (AID 992); conditions: purified enzyme, fluorogenic substrate; series mostly up to 76.9 µM; further: 0% is about no effect
How it was run: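 Fluorogenic 1536-well qHTS at pH 4.5 (citrate, Tween-20): 2 nM enzyme, 80 uM 4-MU-alpha-galactoside, 20 min room temperature, NaOH/glycine stop. Titration 0.7 nM to 77 uM, data normalized to no-enzyme and full-activity controls, Hill-fitted AC50.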

[20] = target: alpha-glucosidase (Oryza sativa, rice) (UniProt Q653V4); assay: Counterscreen for Glucocerebrosidase Inhibitors: qHTS Assay for Rice alpha-Glucosidase at pH 5.0 (AID 997); conditions: rice alpha-glucosidase enzyme activity; series mostly up to 76.9 µM;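 further: 0% = full activity with enzyme and -100% = basal without enzyme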
How it was run: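 Endpoint fluorogenic assay at pH 5.0: compounds (0.7 nM to 77 uM) titrated against 4 nM rice enzyme and 400 uM 4-MU-alpha-glucoside for 20 min at room temperature; NaOH/glycine stop, read ex 365/em 440 nm, Hill-fitted AC50.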

[21] = measured here: cell count channel max response
[22] = measured here: lipid channel max response

Sequence of Alpha-galactosidase (Coffea arabica) (Q42656 whole entry, looked up): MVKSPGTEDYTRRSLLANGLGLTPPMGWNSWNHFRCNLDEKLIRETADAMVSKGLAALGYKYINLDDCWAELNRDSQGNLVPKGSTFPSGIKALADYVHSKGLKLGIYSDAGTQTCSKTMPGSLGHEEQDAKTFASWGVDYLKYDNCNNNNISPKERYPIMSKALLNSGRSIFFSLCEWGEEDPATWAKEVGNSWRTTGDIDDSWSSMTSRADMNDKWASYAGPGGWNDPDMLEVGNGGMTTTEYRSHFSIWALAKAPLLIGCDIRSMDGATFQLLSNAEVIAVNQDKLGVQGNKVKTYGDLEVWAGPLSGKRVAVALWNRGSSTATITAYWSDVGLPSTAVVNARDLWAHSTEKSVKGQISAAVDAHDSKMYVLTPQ
Sequence of DNA repair nuclease/redox regulator APEX1 (Homo sapiens) (P27695 whole entry, looked up): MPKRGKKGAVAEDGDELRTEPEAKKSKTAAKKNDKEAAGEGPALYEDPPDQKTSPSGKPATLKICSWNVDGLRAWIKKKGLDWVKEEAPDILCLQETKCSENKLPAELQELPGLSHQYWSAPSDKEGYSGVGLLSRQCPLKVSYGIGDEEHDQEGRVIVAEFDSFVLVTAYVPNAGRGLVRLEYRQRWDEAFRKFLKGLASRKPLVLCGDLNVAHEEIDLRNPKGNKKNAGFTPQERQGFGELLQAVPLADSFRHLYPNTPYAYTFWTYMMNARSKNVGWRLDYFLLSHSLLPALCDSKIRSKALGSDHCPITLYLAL
Sequence of Alpha-galactosidase A (Homo sapiens) (P06280 whole entry, looked up): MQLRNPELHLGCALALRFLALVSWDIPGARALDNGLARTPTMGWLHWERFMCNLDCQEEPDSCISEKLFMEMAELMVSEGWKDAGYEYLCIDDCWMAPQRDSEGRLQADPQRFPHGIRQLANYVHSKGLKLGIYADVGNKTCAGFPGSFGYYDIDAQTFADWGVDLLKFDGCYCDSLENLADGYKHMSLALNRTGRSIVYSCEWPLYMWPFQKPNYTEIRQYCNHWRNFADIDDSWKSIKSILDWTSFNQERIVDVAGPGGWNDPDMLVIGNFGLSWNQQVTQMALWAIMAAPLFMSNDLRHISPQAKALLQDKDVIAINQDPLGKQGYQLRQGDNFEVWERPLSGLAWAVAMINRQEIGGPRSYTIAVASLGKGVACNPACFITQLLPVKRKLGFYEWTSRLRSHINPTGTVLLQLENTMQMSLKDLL

## O=C1c2ccccc2C(=O)c2ccccc21
[1]; at 57.5 µM (top of the series)
  activity change, negative = inhibition: 11.7% (inactive)
[1]; [21]
  max response: 14.4%
[1]; [22]
  max response: 29.4%

## CCC1(CC)C(=O)C=CNC1=O
[1]; at 25.7 µM (top of the series)
  activity change, negative = inhibition: -2.39% (inactive)
[1]; at 57.5 µM (top of the series)
  activity change, negative = inhibition: 5.04% (inactive)
[1]; [21]
  max response: -5.28% and 19.1%
[1]; [22]
  max response: -7.28% and 25.2%

## COc1ccc2c(c1)C13CCCC[C@@H]1C(C2)N(C)CC3 (some centres not stated)
[1]; at 25.7 µM (top of the series)
  activity change, negative = inhibition: -0.828% (inactive)
[1]; [21]
  max response: -8.06%
[1]; [22]
  max response: -9.19%

## CC(=O)N1CCN(c2ccc(OC[C@H]3CO[C@](Cn4ccnc4)(c4ccc(Cl)cc4Cl)O3)cc2)CC1
[2]
  outcome: inactive
[3]
  Potency: 11.2 µM (active)
[4]
  Potency: 7.94 µM (active)
[5]
  Potency: 7.08 µM (active)
[6]
  Potency: 10 µM (active)
[7]
  Potency: 7.94 µM (active)
[8]
  Potency: 7.08 µM (active)
[9]
  Potency: 11.2 µM (active)

## CC(C)NC(C)C
[10]
  outcome: inactive
[11]
  outcome: inactive
[12]
  Potency: inactive
[13]
  Potency: inactive

## CC(NC(C)(C)C)C(=O)c1cccc(Cl)c1 (configuration not stated)
[14]
  outcome: inactive
[1]; at 57.5 µM (top of the series)
  activity change, negative = inhibition: 9.02% (inactive) and 0.884% (inactive)
[1]; [21]
  max response: 11.7% and -20.3%
[1]; [22]
  max response: 23.1% and -17.7%
[15]
  Potency: inactive
[16]
  outcome: inactive
[17]
  outcome: inactive
[4]
  Potency: 12.6 µM (active)
[5]
  Potency: inactive
[6]
  Potency: inactive
[9]
  Potency: inactive
[18]
  outcome: inactive

## c1ccc2c(c1)sc1ccccc12
[1]; at 57.5 µM (top of the series)
  activity change, negative = inhibition: 7.62% (inactive)
[1]; [21]
  max response: -5.03%
[1]; [22]
  max response: 4.45%

## NC(=O)CS(=O)C(c1ccccc1)c1ccccc1 (configuration not stated)
[1]; at 57.5 µM (top of the series)
  activity change, negative = inhibition: 4.67% (inactive)
[1]; [21]
  max response: 3.09%
[1]; [22]
  max response: 10.7%

## COc1c2c(cc3c1OCO3)CCN(C)C2
[1]; at 25.7 µM (top of the series)
  activity change, negative = inhibition: 1.64% (inactive)
[1]; [21]
  max response: 2.73%
[1]; [22]
  max response: 3.88%

## Clc1cccc(SC2CCNCC2)n1
[1]; at 57.5 µM (top of the series)
  activity change, negative = inhibition: -5.67% (inactive)
[1]; [21]
  max response: -24.9%
[1]; [22]
  max response: -29.2%

## COc1cc(-c2ccc(=O)[nH]n2)ccc1OC(F)F
[2]
  outcome: inactive
[1]; at 25.7 µM (top of the series)
  activity change, negative = inhibition: -2.55% (inactive)
[1]; [21]
  max response: -17.6%
[1]; [22]
  max response: -17.5%

## C[C@]12CCC(=O)C=C1CC[C@@H]1[C@@H]2CC[C@]2(C)C(=O)CC[C@@H]12
[10]
  outcome: inactive
[11]
  outcome: inactive
[19]
  outcome: inactive
[12]
  Potency: inactive
[13]
  Potency: inactive
[20]
  outcome: inactive
[2]
  outcome: inactive
[14]
  outcome: inactive
[1]; at 57.5 µM (top of the series)
  activity change, negative = inhibition: 0.917% (inactive)
[1]; [21]
  max response: 67.2%
[1]; [22]
  max response: 68.1%
[15]
  Potency: inactive
[16]
  outcome: inactive
[17]
  outcome: inactive
[5]
  Potency: inactive
[7]
  Potency: inactive
[9]
  Potency: inactive
